In the supplement of paper PMC11732987, “Enantioselective OTUD7B fragment discovery through chemoproteomics screening and high-throughput optimisation” (Communications Chemistry, 2025):

Legend:
Assay in all cases: log2 ratio of Biotin-Ahx-Ub-VS probe labelling (fragment/DMSO); higher = less target engagement (more negative = stronger competition), active = hit call of the paper (q ≤ 0.05, log2 ratio ≤ -1)
Conditions in all cases: compound concentration: 200 uM; treatment time: 3 h
[1] = biological target: T1, USP42 (UniProt Q9H9J4)
T1 sequence (whole entry): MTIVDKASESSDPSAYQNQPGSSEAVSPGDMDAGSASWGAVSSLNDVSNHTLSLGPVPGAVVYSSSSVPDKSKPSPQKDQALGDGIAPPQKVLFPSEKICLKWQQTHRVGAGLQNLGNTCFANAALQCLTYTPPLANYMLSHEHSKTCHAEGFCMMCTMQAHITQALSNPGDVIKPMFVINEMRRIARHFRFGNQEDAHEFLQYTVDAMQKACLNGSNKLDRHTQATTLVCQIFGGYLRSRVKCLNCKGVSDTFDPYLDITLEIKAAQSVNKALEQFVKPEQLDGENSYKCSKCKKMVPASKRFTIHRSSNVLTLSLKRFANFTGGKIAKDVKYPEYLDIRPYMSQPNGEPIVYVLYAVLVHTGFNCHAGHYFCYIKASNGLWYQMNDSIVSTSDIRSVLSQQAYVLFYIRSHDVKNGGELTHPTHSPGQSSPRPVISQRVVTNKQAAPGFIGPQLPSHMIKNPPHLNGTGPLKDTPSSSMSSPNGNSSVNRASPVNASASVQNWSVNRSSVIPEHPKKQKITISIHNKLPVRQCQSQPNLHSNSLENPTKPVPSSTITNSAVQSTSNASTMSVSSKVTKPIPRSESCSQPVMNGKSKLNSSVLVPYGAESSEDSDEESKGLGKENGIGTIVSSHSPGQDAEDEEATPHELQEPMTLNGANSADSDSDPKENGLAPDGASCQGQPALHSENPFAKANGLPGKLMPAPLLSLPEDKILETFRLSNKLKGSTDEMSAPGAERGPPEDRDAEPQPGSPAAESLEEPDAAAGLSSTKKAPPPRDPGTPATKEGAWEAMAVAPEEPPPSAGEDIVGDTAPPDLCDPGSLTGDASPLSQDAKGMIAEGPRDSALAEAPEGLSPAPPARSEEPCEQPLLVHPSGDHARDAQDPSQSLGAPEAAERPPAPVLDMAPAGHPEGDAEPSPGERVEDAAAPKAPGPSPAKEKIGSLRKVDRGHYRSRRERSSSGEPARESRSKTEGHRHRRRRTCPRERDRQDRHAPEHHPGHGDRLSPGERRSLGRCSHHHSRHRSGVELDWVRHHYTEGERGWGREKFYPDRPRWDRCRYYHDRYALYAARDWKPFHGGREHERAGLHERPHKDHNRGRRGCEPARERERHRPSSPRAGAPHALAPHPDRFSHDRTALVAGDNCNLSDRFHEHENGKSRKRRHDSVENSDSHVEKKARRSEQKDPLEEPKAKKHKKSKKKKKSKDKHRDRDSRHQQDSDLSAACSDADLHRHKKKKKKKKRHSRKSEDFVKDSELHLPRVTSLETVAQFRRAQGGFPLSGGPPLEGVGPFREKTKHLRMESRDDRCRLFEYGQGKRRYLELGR
Summary of the method: (§1)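 HEK293T lysate (495 µg per sample, in Tris/CHAPS/IGEPAL buffer with protease inhibitors) was exposed in triplicate for 3 h to fragment at 200 µM or to vehicle, then to Biotin-Ahx-Ub-VS at 0.5 µM final for 1 h. Labelled DUBs were enriched on NeutrAvidin, digested with LysC and trypsin, and analysed by diaPASEF LC-MS/MS. Spectronaut label-free quantities were normalised to the global median, and values are average log2 ratios of fragment over vehicle from an unpaired t-test. Only proteins with ≥2 unique peptides were used.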

[2] = biological target: USP46 (UniProt P62068)
USP46, sequence (P62068 whole entry): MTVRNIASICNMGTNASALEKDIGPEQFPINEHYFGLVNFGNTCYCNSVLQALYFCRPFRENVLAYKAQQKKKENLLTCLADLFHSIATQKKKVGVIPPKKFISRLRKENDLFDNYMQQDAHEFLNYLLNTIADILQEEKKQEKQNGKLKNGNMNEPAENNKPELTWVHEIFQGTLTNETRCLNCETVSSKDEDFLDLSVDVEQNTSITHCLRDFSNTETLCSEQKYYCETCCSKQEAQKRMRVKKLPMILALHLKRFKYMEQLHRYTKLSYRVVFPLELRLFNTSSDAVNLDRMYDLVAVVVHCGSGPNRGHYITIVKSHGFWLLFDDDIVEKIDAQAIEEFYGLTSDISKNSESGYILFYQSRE
Summary of the method: as §1

[3] = biological target: T2, USP47 (UniProt Q96K76)
T2 sequence (whole entry): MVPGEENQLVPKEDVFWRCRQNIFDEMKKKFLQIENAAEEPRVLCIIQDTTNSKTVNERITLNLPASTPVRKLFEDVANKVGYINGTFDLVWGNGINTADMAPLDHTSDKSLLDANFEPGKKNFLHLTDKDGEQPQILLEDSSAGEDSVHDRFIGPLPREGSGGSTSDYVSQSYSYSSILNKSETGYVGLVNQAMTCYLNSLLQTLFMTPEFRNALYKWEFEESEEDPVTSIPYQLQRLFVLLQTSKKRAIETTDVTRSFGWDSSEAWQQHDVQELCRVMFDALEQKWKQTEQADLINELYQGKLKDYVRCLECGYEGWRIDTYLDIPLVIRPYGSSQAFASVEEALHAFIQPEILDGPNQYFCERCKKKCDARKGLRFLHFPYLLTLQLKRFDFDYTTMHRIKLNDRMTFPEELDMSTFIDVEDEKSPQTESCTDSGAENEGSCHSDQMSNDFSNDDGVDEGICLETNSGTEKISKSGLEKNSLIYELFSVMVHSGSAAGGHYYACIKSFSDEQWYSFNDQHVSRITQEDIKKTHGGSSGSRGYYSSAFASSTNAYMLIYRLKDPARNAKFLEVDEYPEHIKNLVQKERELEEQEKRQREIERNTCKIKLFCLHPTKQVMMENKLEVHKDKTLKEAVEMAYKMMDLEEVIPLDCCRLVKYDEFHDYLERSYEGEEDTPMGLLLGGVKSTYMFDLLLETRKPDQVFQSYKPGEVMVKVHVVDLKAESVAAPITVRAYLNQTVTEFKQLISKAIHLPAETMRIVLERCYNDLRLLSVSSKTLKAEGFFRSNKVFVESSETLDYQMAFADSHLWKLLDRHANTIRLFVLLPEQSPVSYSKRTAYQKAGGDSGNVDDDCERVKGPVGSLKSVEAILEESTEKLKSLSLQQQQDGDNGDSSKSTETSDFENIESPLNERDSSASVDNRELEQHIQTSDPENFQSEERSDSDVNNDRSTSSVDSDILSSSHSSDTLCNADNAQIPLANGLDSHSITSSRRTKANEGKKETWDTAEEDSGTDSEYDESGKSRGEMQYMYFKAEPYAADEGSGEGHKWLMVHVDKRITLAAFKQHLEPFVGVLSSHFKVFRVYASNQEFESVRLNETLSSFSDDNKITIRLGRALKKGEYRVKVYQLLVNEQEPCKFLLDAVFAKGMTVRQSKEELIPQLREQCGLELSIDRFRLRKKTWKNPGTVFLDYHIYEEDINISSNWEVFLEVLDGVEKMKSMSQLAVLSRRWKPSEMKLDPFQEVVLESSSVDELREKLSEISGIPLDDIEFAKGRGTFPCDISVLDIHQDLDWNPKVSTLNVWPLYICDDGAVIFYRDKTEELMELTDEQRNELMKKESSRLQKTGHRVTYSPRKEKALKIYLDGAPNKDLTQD
Summary of the method: as §1

[4] = biological target: T3, USP48 (UniProt Q86UV5)
T3 sequence (whole entry): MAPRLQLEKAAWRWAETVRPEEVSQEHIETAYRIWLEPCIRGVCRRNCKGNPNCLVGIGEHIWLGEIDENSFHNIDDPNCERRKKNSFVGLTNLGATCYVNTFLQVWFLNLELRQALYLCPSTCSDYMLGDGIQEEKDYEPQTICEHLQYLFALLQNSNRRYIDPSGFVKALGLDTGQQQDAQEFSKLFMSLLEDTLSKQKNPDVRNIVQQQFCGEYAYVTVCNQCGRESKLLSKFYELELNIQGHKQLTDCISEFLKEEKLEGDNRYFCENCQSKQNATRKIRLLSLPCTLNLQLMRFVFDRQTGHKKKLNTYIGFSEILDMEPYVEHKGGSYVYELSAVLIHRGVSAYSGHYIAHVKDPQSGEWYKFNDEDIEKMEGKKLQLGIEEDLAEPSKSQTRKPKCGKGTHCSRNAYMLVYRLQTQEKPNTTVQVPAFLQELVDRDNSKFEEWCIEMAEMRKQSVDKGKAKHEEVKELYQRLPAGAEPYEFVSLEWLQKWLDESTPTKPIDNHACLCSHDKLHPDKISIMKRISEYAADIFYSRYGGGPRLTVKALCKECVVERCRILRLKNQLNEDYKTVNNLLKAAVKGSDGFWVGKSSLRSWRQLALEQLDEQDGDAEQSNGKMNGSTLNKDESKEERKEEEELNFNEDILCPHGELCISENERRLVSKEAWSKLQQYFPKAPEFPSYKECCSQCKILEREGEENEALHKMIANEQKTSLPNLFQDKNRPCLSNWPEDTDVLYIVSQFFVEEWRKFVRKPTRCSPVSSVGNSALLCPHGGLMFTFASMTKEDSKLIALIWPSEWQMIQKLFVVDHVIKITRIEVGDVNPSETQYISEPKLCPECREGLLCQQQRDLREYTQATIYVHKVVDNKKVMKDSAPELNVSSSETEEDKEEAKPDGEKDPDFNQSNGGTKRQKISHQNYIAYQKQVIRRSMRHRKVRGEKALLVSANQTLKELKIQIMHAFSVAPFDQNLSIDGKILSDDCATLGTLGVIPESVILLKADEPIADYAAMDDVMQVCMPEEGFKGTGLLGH
Summary of the method: as §1

[5] = biological target: T4, USP5 (UniProt P45974)
T4 sequence (whole entry): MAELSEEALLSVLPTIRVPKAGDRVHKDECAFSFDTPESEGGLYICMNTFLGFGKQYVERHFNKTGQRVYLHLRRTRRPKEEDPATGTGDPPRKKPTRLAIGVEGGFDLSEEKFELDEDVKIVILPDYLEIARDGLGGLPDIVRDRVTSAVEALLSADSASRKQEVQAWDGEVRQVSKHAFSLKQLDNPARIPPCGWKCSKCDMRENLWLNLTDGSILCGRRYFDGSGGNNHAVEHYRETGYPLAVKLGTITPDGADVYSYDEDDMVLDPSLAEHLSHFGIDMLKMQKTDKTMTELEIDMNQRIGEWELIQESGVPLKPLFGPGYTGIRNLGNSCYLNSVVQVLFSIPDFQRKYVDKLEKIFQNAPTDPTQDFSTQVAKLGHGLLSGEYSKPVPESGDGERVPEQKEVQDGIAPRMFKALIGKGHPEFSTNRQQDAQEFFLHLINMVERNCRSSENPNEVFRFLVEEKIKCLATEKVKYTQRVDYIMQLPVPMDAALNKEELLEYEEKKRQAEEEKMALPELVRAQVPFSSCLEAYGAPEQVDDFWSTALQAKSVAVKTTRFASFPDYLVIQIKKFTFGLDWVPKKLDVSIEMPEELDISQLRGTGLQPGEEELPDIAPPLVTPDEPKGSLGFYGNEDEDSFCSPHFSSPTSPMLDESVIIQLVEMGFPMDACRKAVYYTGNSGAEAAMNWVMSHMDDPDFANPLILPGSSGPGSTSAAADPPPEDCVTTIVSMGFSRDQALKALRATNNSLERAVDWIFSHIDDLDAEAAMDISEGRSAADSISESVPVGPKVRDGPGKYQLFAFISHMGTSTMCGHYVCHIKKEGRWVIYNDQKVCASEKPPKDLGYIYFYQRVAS
Summary of the method: as §1

[6] = biological target: USP54 (UniProt Q70EL1)
USP54, sequence (Q70EL1 whole entry): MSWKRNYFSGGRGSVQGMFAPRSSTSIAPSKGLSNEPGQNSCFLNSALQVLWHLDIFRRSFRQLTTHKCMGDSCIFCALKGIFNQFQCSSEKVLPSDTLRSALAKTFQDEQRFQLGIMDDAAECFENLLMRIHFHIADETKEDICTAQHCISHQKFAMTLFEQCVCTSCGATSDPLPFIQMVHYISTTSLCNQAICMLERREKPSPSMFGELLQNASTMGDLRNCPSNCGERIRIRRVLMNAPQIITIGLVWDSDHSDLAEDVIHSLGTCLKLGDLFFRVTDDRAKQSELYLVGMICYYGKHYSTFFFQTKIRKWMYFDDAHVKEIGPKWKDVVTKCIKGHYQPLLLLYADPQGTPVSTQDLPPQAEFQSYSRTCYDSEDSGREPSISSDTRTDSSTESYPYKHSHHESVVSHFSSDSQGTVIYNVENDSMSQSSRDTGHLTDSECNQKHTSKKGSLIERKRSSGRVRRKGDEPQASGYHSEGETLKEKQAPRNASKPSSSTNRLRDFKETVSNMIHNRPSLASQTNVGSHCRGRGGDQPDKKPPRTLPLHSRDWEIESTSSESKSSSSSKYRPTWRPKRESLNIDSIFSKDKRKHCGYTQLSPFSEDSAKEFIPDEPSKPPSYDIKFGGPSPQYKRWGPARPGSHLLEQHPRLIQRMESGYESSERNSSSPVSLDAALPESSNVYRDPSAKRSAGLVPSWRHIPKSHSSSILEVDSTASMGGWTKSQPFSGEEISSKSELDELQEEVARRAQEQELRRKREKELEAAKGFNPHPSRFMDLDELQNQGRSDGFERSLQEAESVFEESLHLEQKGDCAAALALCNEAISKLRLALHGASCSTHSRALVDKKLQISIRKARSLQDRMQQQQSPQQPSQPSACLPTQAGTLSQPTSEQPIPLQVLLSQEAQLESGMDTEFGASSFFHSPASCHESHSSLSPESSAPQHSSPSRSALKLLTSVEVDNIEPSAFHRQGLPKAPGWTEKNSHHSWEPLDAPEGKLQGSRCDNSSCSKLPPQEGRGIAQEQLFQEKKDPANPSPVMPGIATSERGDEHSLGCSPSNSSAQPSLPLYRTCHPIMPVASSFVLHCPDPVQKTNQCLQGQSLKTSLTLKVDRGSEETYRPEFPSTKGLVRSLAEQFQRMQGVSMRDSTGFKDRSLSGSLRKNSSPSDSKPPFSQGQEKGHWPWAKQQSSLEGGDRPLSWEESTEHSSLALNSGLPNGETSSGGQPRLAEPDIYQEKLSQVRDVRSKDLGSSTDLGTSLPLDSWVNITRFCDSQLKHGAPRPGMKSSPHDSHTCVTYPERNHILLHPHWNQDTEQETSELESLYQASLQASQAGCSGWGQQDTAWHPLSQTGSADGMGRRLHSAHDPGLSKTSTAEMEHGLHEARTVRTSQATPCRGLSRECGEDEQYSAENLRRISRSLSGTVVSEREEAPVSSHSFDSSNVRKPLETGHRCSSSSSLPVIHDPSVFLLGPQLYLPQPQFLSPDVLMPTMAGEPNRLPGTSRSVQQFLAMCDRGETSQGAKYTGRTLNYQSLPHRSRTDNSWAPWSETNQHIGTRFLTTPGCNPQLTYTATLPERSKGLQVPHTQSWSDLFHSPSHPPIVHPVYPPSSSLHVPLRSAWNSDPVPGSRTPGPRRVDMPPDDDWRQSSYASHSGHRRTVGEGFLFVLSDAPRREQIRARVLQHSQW
Summary of the method: as §1

[7] = biological target: USP7 (UniProt Q93009)
USP7, sequence (Q93009 whole entry, looked up): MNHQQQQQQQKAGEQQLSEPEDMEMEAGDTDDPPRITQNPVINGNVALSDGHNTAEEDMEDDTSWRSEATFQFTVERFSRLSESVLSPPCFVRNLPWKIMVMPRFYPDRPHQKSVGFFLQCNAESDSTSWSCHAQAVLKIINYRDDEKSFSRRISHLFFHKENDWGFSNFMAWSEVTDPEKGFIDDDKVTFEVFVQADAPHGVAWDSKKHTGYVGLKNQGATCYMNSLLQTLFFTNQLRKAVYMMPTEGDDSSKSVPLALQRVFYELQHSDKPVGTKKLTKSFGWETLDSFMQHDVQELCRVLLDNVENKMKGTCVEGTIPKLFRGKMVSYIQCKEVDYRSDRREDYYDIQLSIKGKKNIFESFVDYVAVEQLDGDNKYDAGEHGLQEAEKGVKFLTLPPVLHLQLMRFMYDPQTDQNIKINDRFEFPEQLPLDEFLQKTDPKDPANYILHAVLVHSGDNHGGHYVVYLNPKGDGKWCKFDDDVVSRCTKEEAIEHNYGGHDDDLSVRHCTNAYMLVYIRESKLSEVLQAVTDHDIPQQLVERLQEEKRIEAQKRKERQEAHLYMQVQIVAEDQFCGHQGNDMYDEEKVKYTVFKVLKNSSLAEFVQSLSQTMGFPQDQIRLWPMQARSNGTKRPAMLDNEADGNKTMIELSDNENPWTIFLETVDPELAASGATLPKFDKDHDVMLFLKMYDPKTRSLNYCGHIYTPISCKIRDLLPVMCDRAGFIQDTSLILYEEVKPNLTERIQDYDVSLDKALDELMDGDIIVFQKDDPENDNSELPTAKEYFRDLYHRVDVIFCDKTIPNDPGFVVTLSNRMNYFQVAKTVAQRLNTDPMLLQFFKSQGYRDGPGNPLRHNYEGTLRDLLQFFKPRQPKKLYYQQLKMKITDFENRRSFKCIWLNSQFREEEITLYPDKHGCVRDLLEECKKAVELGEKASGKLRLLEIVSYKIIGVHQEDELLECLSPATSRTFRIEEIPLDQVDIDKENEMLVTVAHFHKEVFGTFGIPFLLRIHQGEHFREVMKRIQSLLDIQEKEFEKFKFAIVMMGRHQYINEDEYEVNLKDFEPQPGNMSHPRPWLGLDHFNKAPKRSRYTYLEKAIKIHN
Summary of the method: as §1

[8] = biological target: T5, USP8 (UniProt P40818)
T5 sequence (whole entry): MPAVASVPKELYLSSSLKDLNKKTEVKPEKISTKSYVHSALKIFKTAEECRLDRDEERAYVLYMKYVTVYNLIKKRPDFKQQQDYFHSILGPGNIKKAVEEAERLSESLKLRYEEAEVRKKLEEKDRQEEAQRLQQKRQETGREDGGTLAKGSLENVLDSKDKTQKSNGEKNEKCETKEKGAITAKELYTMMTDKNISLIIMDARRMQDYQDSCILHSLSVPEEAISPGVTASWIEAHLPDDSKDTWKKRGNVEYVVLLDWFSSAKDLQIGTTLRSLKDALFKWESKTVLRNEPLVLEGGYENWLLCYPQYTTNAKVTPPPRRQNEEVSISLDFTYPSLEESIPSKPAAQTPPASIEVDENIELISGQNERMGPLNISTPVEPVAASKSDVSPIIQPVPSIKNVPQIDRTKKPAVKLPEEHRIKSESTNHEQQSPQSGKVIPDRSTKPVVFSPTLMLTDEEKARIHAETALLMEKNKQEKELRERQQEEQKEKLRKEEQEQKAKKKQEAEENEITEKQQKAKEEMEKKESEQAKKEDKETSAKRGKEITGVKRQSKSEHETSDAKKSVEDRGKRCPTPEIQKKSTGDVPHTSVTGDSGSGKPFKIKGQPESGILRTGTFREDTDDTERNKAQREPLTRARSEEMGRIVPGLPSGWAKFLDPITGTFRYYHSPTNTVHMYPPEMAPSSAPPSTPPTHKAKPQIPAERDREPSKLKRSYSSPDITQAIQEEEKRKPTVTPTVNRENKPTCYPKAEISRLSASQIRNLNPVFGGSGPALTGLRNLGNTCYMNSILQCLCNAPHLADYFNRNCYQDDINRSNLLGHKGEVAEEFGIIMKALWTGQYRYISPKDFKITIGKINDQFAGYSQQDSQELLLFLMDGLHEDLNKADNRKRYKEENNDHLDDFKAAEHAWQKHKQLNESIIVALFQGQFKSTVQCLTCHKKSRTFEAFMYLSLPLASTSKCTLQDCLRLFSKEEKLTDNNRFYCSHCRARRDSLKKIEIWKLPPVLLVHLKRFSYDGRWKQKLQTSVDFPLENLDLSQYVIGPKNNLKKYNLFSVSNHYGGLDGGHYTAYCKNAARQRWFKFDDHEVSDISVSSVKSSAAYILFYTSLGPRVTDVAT
Summary of the method: as §1

Measured: log2 ratio of Biotin-Ahx-Ub-VS probe labelling

O=C(CCl)NC1CCCCNC1=O (stereo not drawn)
inactive: [1] 0.0716 | [2] -0.113 | [3] -0.161 | [4] -0.154 | [5] -0.327 | [6] 0.114 | [7] -0.264 | [8] -0.134
